Measurements reported in the supplement of paper PMC6897291.
Counter-ions that a name gives are not always drawn.

Each compound was assayed on RIVA (assay: growth inhibition by drug alone (1 - RLU/untreated control) (fraction); higher = stronger inhibition). Settings: 10 nM; time (day): 5; 177Lu-lilotomab satetraxetan 0 ug/ml.
Method in brief: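 RIVA or U-2932 cells were left untreated or pretreated for 18 h with a radiolabelled anti-CD37 antibody conjugate (~600 MBq/mg) at 0.5 µg/ml for RIVA or 1 µg/ml for U-2932. The cells were then washed and seeded at 3,000 cells/well on plates pre-printed with the Selleck Cambridge Cancer Compound library, dosed at 10/100 nM for RIVA and 10/1,000 nM for U-2932. From day 3, RealTime-Glo luminescence was read daily after 1 h at 37°C. Growth inhibition was taken as one minus RLU over the mean of the untreated no-drug wells, of which there were 48 per plate.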
`COc1ccc(S(=O)(=O)Nc2cccnc2Nc2ccc(O)cc2)cc1` was tested, and the “growth inhibition by drug alone” value was -0.215.
With `C[C@]12CCC(=O)C=C1CC[C@@H]1[C@@H]2[C@@H](O)C[C@@]2(C)[C@H]1CC[C@]2(O)C(=O)CO` [Hydrocortisone (Cortisol)] the “growth inhibition by drug alone” value was -0.194.
In the case of `COc1cc(OC2CCN(C)CC2)ccc1Nc1ncc2c(n1)n(C1CCCC1)c(=O)n2C`, the “growth inhibition by drug alone” value is reported as -0.358.
`Nc1nc(F)nc2c1ncn2[C@@H]1O[C@H](CO)[C@@H](O)[C@@H]1O` [Fludarabine (Fludara)] was tested, and the “growth inhibition by drug alone” value was 0.0106.
For `Nc1nc(Nc2ccc(S(N)(=O)=O)cc2)nn1C(=O)c1c(F)cccc1F`, the “growth inhibition by drug alone” value was -0.071.
`Nc1ncn([C@@H]2O[C@H](CO)[C@@H](O)[C@H]2O)c(=O)n1` [Azacitidine (Vidaza)] was tested, and the “growth inhibition by drug alone” value was -0.358.
In the case of `COc1cc2nccc(Oc3ccc(NC(=O)NC4CC4)c(Cl)c3)c2cc1C(N)=O` [E7080 (Lenvatinib)], the “growth inhibition by drug alone” value is reported as -0.3.
`Nc1ccn([C@@H]2O[C@H](CO)[C@@H](O)[C@@H]2O)c(=O)n1` [Cytarabine] was tested, and the “growth inhibition by drug alone” value was -0.108.
`Nc1cccc2c1C(=O)N(C1CCC(=O)NC1=O)C2=O` (stereo not drawn) [Pomalidomide] was tested, and the “growth inhibition by drug alone” value was -0.0766.
For `CN(C)c1nc(N(C)C)nc(N(C)C)n1` [Altretamine (Hexalen)], the “growth inhibition by drug alone” value was -0.29.
`Cc1[nH]c(/C=C2\C(=O)Nc3ccc(S(=O)(=O)N(C)c4cccc(Cl)c4)cc32)c(C)c1C(=O)N1CCN(C)CC1` was tested, and the “growth inhibition by drug alone” value was -0.209.
In the case of `O=C(O[C@@H]1Cc2c(O)cc(O)cc2O[C@@H]1c1cc(O)c(O)c(O)c1)c1cc(O)c(O)c(O)c1` [(-)-Epigallocatechin gallate], the “growth inhibition by drug alone” value is reported as -0.418.
`CCc1c2c(nc3ccc(OC(=O)N4CCC(N5CCCCC5)CC4)cc13)-c1cc3c(c(=O)n1C2)COC(=O)[C@]3(O)CC` [Irinotecan HCl Trihydrate (Campto)] was tested, and the “growth inhibition by drug alone” value was -0.223.
For `S=C(NCc1ccc2c(c1)OCO2)N1CCN(c2ncnc3c2oc2ccccc23)CC1` [Amuvatinib (MP-470)], the “growth inhibition by drug alone” value was 0.0228.
`COc1ccc2c3n(c(=NC(=O)c4cccnc4)nc2c1OC)CCN3` was tested, and the “growth inhibition by drug alone” value was -0.0752.
For `C#Cc1cccc(Nc2ncnc3cc(OCCOC)c(OCCOC)cc23)c1` [Erlotinib HCl], the “growth inhibition by drug alone” value was 0.131.
`Cc1ccc(-c2cc(C(F)(F)F)nn2-c2ccc(S(N)(=O)=O)cc2)cc1` [Celecoxib] was tested, and the “growth inhibition by drug alone” value was -0.153.
For `N#CC[C@H](C1CCCC1)n1cc(-c2ncnc3[nH]ccc23)cn1`, the “growth inhibition by drug alone” value was -0.0792.
`CCc1cncnc1N1CCN(Cc2nc3ccc(C(F)(F)F)cc3[nH]2)CC1` was tested, and the “growth inhibition by drug alone” value was -0.0829.
`CCN(CC)C(=S)SSC(=S)N(CC)CC` [Disulfiram (Antabuse)] was tested, and the “growth inhibition by drug alone” value was -0.147.
With `CC(C)[C@H](C(=O)Nc1ccc(C(=O)NO)cc1)c1ccccc1` the “growth inhibition by drug alone” value was -0.0451.
In the case of `CC(=O)O[C@]1(C(C)=O)CC[C@H]2[C@@H]3C=C(C)C4=CC(=O)CC[C@]4(C)[C@H]3CC[C@@]21C` [Megestrol Acetate], the “growth inhibition by drug alone” value is reported as -0.107.
With `COc1cc2ncnc(Nc3cccc(Br)c3)c2cc1OC` the “growth inhibition by drug alone” value was -0.0662.
`N#Cc1ccc(C(c2ccc(C#N)cc2)n2cncn2)cc1` [Letrozole] was tested, and the “growth inhibition by drug alone” value was -0.249.
In the case of `CC(=O)c1c(C)c2cnc(Nc3ccc(N4CCNCC4)cn3)nc2n(C2CCCC2)c1=O`, the “growth inhibition by drug alone” value is reported as -0.148.
`COc1cccc2c1C(=O)c1c(O)c3c(c(O)c1C2=O)C[C@@](O)(C(=O)CO)C[C@@H]3O[C@H]1C[C@H](N)[C@H](O)[C@H](C)O1` [Doxorubicin (Adriamycin)] was tested, and the “growth inhibition by drug alone” value was 0.365.
For `CC(C)(C)c1[nH]cnc1/C=c1\[nH]c(=O)/c(=C/c2ccccc2)[nH]c1=O` [NPI-2358 (Plinabulin)], the “growth inhibition by drug alone” value was -0.112.
With `COc1cc(Nc2ncc3c(n2)-c2ccc(Cl)cc2C(c2c(F)cccc2OC)=NC3)ccc1C(=O)O` [MLN8237 (Alisertib)] the “growth inhibition by drug alone” value was -0.136.
In the case of `O=c1[nH]cc(F)c(=O)[nH]1` [Adrucil (Fluorouracil)], the “growth inhibition by drug alone” value is reported as -0.384.
For `CC(C)c1ccc(Cn2ccc3c4c(N)nc(NC5CC5)nc4ccc32)cc1`, the “growth inhibition by drug alone” value was 0.0828.
With `CC/C(=C(\c1ccccc1)c1ccc(OCCN(C)C)cc1)c1ccccc1` [Tamoxifen Citrate (Nolvadex)] the “growth inhibition by drug alone” value was 0.0782.
For `Cn1cc(C2=C(c3ccc(Cl)cc3Cl)C(=O)NC2=O)c2ccccc21`, the “growth inhibition by drug alone” value was -0.108.
In the case of `c1ccc(-c2nn3c(c2-c2ccnc4cc(OCCN5CCOCC5)ccc24)CCC3)nc1`, the “growth inhibition by drug alone” value is reported as -0.142.
In the case of `O=C(NCCS(=O)(=O)c1ccc(C(F)(F)F)cn1)c1ccc(Cl)cc1`, the “growth inhibition by drug alone” value is reported as -0.0699.
For `Cc1ccc(S(=O)(=O)C=CC#N)cc1`, the “growth inhibition by drug alone” value was -0.0606.
`CCC1=C[C@@H]2CN(C1)Cc1c([nH]c3ccccc13)[C@@](C(=O)OC)(c1cc3c(cc1OC)N(C)[C@H]1[C@@](O)(C(=O)OC)[C@H](OC(C)=O)[C@]4(CC)C=CCN5CC[C@]31[C@@H]54)C2` [Vinorelbine (Navelbine)] was tested, and the “growth inhibition by drug alone” value was 0.922.
With `Cc1cc(Nc2cc(N3CCN(C)CC3)nc(/C=C/c3ccccc3)n2)n[nH]1` the “growth inhibition by drug alone” value was -0.318.
`CN(N=O)C(=O)N[C@@H](C=O)[C@@H](O)[C@H](O)[C@H](O)CO` [Streptozotocin (Zanosar)] was tested, and the “growth inhibition by drug alone” value was -0.296.
